High-throughput results (PubChem)
Cl transport mod: KCC2 cotransporter modulators, thallium flux, primary screen, cell-based, HEK293 KCC2, FluoZin-2 fluorescence, MLSMR; Solute carrier family 12 member 5 (Homo sapiens), Q9H2X9; KCC2 cells, thallium flux FluoZin-2 fluorescence; B-score of Tl+ flux slope (higher = more flux/activation; lower = inhibition) at 10 µM; 190,000 tested, 2.2% active; AID 1456, 2008;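 active = thallium flux slope and its plate-corrected score both differing from the plate sample mean at a set confidence after two filtering rounds, in either direction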;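 also: slope of fluorescence scaled to starting intensity during 10 to 20 s after thallium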
HSV augment: enhancers of HSV replication in host cells, fold increase, host cell viability | maximum fold increase | HSV replication augmentation in cells | AID 1956, 2009 | 220,000 tested, 0.005% active; in the data active = maximum fold increase above about 1.5; inconclusive = no clear call, values can overlap the other calls; tested in PC3 cells
Measles CPE: compounds protecting cells from measles virus cytopathic effect, primary screen, measles RdRp inhibitor project, single point, MLSMR library, absorbance. AID 841, 2007. protection (pct of control), % at 4 µM. 140,000 tested, 1.5% active. Measles virus-infected cells, CPE protection; in the data active = protection mostly above about 24%, no sharp cut-off; inactive = mostly below about 26%
Arbovirus inh: antivirals against arbovirus infection, primary screen, cell-based, full library, 10K replicate subset. arbovirus infection cell-based antiviral screen. inhibition, % at 10 µM. 200,000 tested, 0.37% active; in the data active = inhibition above about 30%
ROMK primary: ROMK potassium channel modulators, primary screen, cell-based, thallium flux, MLSMR library; Tet-inducible ROMK, thallium flux fluorescence; actives lie on both sides; B-score at 10 µM; 130,000 tested, 2% active; AID 1918, 2009;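 active = signal ratio slope over the read window, or its plate-corrected B-score, at least 3 SD from the plate mean, either direction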;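 also: B-score of the F/F0 ratio slope over 7 to 12 s after thallium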
Target sequence (P48048 whole entry, looked up): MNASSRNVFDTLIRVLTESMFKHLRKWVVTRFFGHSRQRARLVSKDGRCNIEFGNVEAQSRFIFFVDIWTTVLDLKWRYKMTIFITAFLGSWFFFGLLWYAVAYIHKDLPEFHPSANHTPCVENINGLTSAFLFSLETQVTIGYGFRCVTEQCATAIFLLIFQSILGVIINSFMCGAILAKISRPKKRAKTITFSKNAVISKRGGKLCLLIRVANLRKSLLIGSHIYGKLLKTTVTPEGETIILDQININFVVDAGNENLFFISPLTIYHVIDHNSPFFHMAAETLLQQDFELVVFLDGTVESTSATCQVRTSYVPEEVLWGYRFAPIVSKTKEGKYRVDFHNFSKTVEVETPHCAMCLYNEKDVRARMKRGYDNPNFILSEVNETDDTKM
KCC2 sec1: KCC2 modulators in sodium-free buffer, confirmation, cell-based, HEK293 KCC2, thallium flux, secondary assay; shares compounds with Cl transport mod; FluoZin2 fluorescence; hits give high values; 3,700 tested, 15% active; AID 1713, 2009; normalised thallium flux (F/F0 slope) at 10 µM;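 active = thallium flux slope above the same plate's solvent-only control mean plus 3 SD; inconclusive = the two replicate wells disagree; inactive = no significant difference from solvent-only control wells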
KCC2 bumet counter: thallium flux persisting under bumetanide in KCC2 cells, confirmation, counter-screen for KCC2 modulator project, cell-based, HEK293 KCC2, FluoZin2, secondary assay 3; 3,700 tested, 49% active; shares compounds with Cl transport mod; HEK293-KCC2 + bumetanide/ouabain; hits give high values; AID 1714, 2009; normalized thallium flux at 10 µM;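 active = thallium entry rate above the same plate's blocked-transporter control wells by more than 3 SD; inconclusive = the two repeat wells disagree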;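 also: raw slope of fluorescence over initial fluorescence between 10 and 20 s after thallium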
KCC2 sec2: KCC2 modulators without ouabain present, confirmation, cell-based, HEK293 KCC2, thallium flux, FluoZin2, secondary assay 2; shares compounds with Cl transport mod; normalized thallium flux at 10 µM; AID 1715, 2009; 3,700 tested, 23% active; thallium flux FluoZin2 fluorescence; actives lie on both sides; F/F0 rise rate, 10–20 s post-thallium;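 active = thallium flux slope more than 3 SD above or below the plate's solvent-only control mean, mostly below; inconclusive = the two repeat wells disagreed; inactive = no significant shift from solvent-only controls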
HEK counter1: thallium flux modulation in parental HEK cells, confirmation, counter-screen for KCC2 modulator project, cell-based, counterscreen 1; thallium flux rate (normalised fluorescence) at 10 µM; 3,700 tested, 46% active; HEK293 parental cells, thallium flux FluoZin2, ouabain; baseline-ratio fluorescence slope, 10–20 s after thallium; shares compounds with Cl transport mod;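 active = thallium flux rate significantly above the same plate's solvent-only control wells, beyond their mean plus 3 SD; inconclusive = the two replicate wells gave conflicting results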
KCC2 ouabain: KCC2 inhibitors and activators, ouabain retest, confirmation, HEK-KCC2 cells; shares compounds with Cl transport mod; HEK293-KCC2, thallium flux FluoZin2 fluorescence; bidirectional: low = inhibitor, high = activator; raw Tl+ flux slope (below DMSO = inhibition, above = activation) at 10 µM; 3,700 tested, 48% active;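 active = thallium flux slope beyond 3 SD from same-plate DMSO control mean in most replicates, usually higher, sometimes lower; inconclusive = repeat tests gave conflicting results; inactive = no significant difference from controls in most replicates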;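 also: slope of initial-normalized fluorescence between seconds 10 and 20 after thallium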
HEK293 Tl flux2: native HEK Tl+ uptake effects, second counter-screen – HEK cells, counterscreen 2, counter-screen for KCC2 modulator project, confirmation. shares compounds with Cl transport mod. HEK293 parental, thallium flux FluoZin-2 fluorescence slope. thallium flux slope at 10 µM. 3,700 tested, 33% active. AID 1718, 2009;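 active = thallium flux slope above the same plate's solvent-control mean plus 3 SD in both duplicate wells; inconclusive = duplicate wells that disagreed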;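 also: run without ouabain in cells lacking the KCC2 cotransporter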
A number is an active result; - = inactive; ? = inconclusive; . = no result given. A selection: hits, their analogues and other compounds. The true share with any hit is near 4%.

SMILES | Cl transport mod | HSV augment | Measles CPE | Arbovirus inh | ROMK primary | KCC2 sec1 | KCC2 bumet counter | KCC2 sec2 | HEK counter1 | KCC2 ouabain | HEK293 Tl flux2
O=C(Cn1nnc2c(cnn2-c2ccccc2)c1=O)N1CCN(c2ccccc2F)CC1 | -5.48 | - | - | - | . | - | ? | 0.0205 | - | 0.0143 | -
O=[N+]([O-])c1cccc(/C=N/NC2=NS(=O)(=O)c3ccccc32)c1 | -3.8 | - | . | - | - | - | ? | - | - | - | -
CC1CCCCC1NC(=O)C(Cc1ccccc1)NS(=O)(=O)c1cccs1 (stereo unspecified) | . | - | - | - | - | . | . | . | . | . | .
COCCN(CCOC)C(=O)c1ccc(SCc2ccc(C)cc2)c([N+](=O)[O-])c1 | -4.36 | - | . | - | - | - | - | - | - | 0.0153 | -
Cc1nc(SCC(=O)NCc2ccco2)c2c(=O)n(C)c(=O)n(CC(C)C)c2n1 | - | - | . | - | - | . | . | . | . | . | .
Oc1oc(C=Nc2ccc(F)cc2F)c2ccccc12 | - | - | . | - | - | . | . | . | . | . | .
Cc1cccc(C=Nc2ccccc2C(N)=O)c1 | -4.75 | - | - | - | - | - | - | - | - | - | -
COc1cccc(-c2cc(-c3cccnc3)nc(N)c2C#N)c1 | - | - | . | . | - | . | . | . | . | . | .
CCOC(=O)C1CCCN(C(=O)c2ccc(Cl)c(S(=O)(=O)N3CCCCCC3)c2)C1 (stereo unspecified) | - | - | . | - | - | . | . | . | . | . | .
CCC(=O)N1CCc2cc(OC)c(OC)cc2C1COc1ccccc1OC (stereo unspecified) | -5.02 | - | . | - | - | - | - | - | - | - | -
CC(=O)c1cccc(N(C(=O)Cn2nnc3ccccc32)C(C(=O)NC2CCCCC2)c2cn(C)nc2C)c1 (stereo unspecified) | . | - | - | - | - | - | ? | - | - | - | ?
Cc1ccc(Cn2c(SC(C)C(N)=O)nc3ccccc3c2=O)cc1 (stereo unspecified) | 8.6 | - | . | - | - | - | 0.022 | - | 0.015 | 0.03 | 0.018
CCN(CC)S(=O)(=O)c1ccc(NC(=O)CSc2ncnc3ccccc23)cc1 | -5.16 | - | - | - | - | - | - | ? | - | 0.0132 | -
c1cc(-c2cc3cc(N4CCOCC4)ccc3o2)cs1 | . | - | . | . | . | . | . | . | . | . | .
CCCc1cc(-c2n[nH]c(=S)n2CC)cs1 | . | - | . | - | - | 0.0132 | 0.0204 | - | 0.0136 | - | 0.0119
O=c1c2ccc(Cl)cc2nc(-c2cccc(C(F)(F)F)c2)n1O | . | - | - | - | - | . | . | . | . | . | .
O=C(OCn1ncc(Cl)c(Cl)c1=O)c1ccccc1Cl | -4.25 | - | - | - | . | - | - | - | ? | 0.0153 | -
CSc1nc(-c2ccccc2)nc(N2CCCC2)c1C(C)=O | - | - | - | - | - | . | . | . | . | . | .
O=C(CCc1ccc(S(=O)(=O)N2CCOCC2)cc1)Nc1ccc2c(c1)OCCO2 | - | - | . | . | . | . | . | . | . | . | .
